Shown is part of a subset that was picked to be rich in hits.
Pf Dd2 inh: qHTS Primary assay for Inhibitors of Plasmodium falciparum Dd2 growth in vitro. AID 1347417, 2020. actives 4.3% (n = 120,000). P. falciparum Dd2 growth, SYBR Green, 72 h. Potency, µM (doses to about 28.9 µM), for the others: at the top dose activity, negative = inhibition, actives largely listed as inhibitors; active = well fitted inhibition curve with a large enough effect;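 also: plate controls were DMSO vehicle for no effect and reference drug for full effect; nearly all actives have a fitted effect of over 65% in size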
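Readout: SYBR Green fluorescence, 485 nm excitation, 535 nm emission, after ~16 h lysis at 37C. Before that, Dd2-infected red cells (2.5% hematocrit) grew 72 h with compound, 29 uM top final concentration.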
Numbers without * were called inactive; i = inactive; [ ] = another dose, or the depositor's remark. Potency is read from the fitted curve at half-maximal effect.

SMILES	Pf Dd2 inh
Cc1ccc(CN2CCCN(S(C)(=O)=O)C(c3ccccc3)CC(=O)NCC2)s1 (centres undefined)	i
O=C(NCc1cc(F)ccc1F)C1CN(S(=O)(=O)c2cccnc2)CC12CCCCC2 (centres undefined)	2.82µM*
COc1cc(CN2CCc3nc(N4CCN(c5ccccc5F)CC4)ncc3C2)ccc1OC(C)C	-12.6%
CCCNC1(Cc2cc(COc3ccccc3)on2)COC1	-0.8%[44.1 µM]
CCn1c(=O)c2c(cc(C)n2C)n(CC(=O)Nc2ccc(OC)c(Cl)c2)c1=O	i
Cc1c(C(=O)N2CC[C@@H]3[C@@H](CCC(=O)N3CCN)C2)[nH]c2ccccc12	-3.0%
O=C1NCCCCCCN(Cc2ccncc2)[C@@H]2CN(S(=O)(=O)Cc3cccc(F)c3)CC[C@H]12	8.91µM*
O=C1CCN(Cc2cccnc2)CCCC(C(=O)NC2CCCC2)CCN1 (centres undefined)	-2.9%
Cc1cccc(C(=O)N2C(C(=O)NCc3ccccc3)COC23CCN(C(=O)CC(C)(C)C)CC3)c1 (centres undefined)	7.94µM*
Cc1ccsc1C(=O)Nc1ccc2c(N3CCCCC3)ncnc2c1	11.2µM*
Cc1ccc2c(n1)N(C)[C@H](CO)CCN(Cc1cccnc1)C2	-3.2%[44.1 µM]
O=C1NC(=NC2CCCC2)C2(CCN(CC3CC3)C2)N1c1cccnc1 (centres undefined)	-12.0%
O=C(NCc1ccc(F)cc1)c1ccc(CSc2nc3ccncc3n2Cc2ccc(F)cc2)cc1	11.2µM*
O=C1NCCCCCN(C(=O)CN2CCOCC2)[C@H]2CCC[C@@H]12	8.4%
Cc1cn2nc(C(=O)NCc3ccc(F)cc3F)cc2c(=O)[nH]1	3.16µM*
CN1CCN(C(=O)N[C@@H]2CCOC[C@H]2OCc2ccccc2)CC1	-14.5%
CN1CC2(CCN(C(=O)Cc3ccc(-n4cnnn4)cc3)CC2)CC1=O	9.1%
CN1CCCCCCN(C(=O)NC2CCCCC2)CCC1=O	1.6%
CN1C(=O)CO[C@H]2CN(Cc3c[nH]c4ccccc34)C[C@H]21	i
O=C(Nc1ccc(O)c(-c2nc3ccccc3o2)c1)c1sc2ccccc2c1Cl	0.4%
CNC(=O)[C@@H]1C[C@@H](O)CN1C1CCN(C(=O)c2cccc(OC)c2)CC1	-6.4%
O=C(NC1CCCC1)c1ccc2c(c1)N(Cc1ccc(F)cc1)C(=O)c1ccccc1S2	i
Cc1cn2nnc(C(=O)NC3CCCCCCC3)c2c(=O)[nH]1	7.94µM*
CCOc1cccc(C(=O)N2CCC(c3nc4ccccc4s3)CC2)c1	87.0%
O=C1C(O)C2(CCCCC2)N1C1CCNCC1 (centres undefined)	10.3%
SMILES	Pf Dd2 inh
O=C1Cc2c(-c3ccccc3OCc3ccccc3)n[nH]c2CN1Cc1ccccc1	10µM*
CCc1cccc(NC(=O)c2c(C)oc3ncnc(N4CCCCC4)c23)c1	-10.3%
CC1(C)[C@H](Cc2cc(COc3ccccc3)on2)C[C@@H]1NC(=O)NCc1ccccc1	-0.8%[44.1 µM]
CN(C)c1cccc(C(=O)N2CCC[C@H]2c2nc(-c3ccc(F)cc3)no2)c1	17.3%
COC(=O)c1ccc2c(c1)nc1n2[C@@H](CNCc2ccc(C(F)(F)F)cc2)COC1	i
CCOc1ccc(CN2C(=O)c3ccccc3Sc3ccc(C(=O)NCCCN4CCOCC4)cc32)cc1	i
COc1ccccc1NC(=O)C1=C(C)Nc2nc(SCC(=O)c3ccc(C)cc3)nn2C1c1ccc(F)cc1 (centres undefined)	22.4%
COCCN1C(=O)[C@@H]2C[C@@H](CN2Cc2ccc(C(F)(F)F)cc2)Oc2ccccc21	14.1µM*
O=C1c2ccccc2-c2onc3c(Br)cc(NC4CCCCC4)c1c23	-3.5%
O=C(NCCCN1CCN(c2ccccc2F)CC1)c1cc2c(Cl)nc3ccccc3c2s1	2.82µM*
CC1(C)[C@H](Cc2cc(COc3ccccc3)on2)C[C@@H]1NC(=O)C1CCCC1	i
COc1ccc(OC)c(NC(=O)c2ccc3c(Cl)c4c(nc3c2)CCCC4)c1	-5.1%
COc1ccc(CN2CCNc3cc(-c4ccnc(C)c4)ncc3C2)cc1O	-4.2%[44.1 µM]
O=C(c1ccccn1)N1C[C@@H]2OCC(=O)N(CC3CCCCC3)[C@@H]2C1	2.1%[44.1 µM]
CN(C)CCNC(=O)c1ccc2nc(CCc3ccccc3)oc2c1	22.7%
O=C(c1ccc2c(c1)N(Cc1ccc(Cl)cc1)C(=O)c1ccccc1S2(=O)=O)N1CCc2ccccc21	i
CC(=O)N1CC2(Cc3ccccc31)CN(C(=O)NC1CCCC1)C2	4.3%[44.1 µM]
CCn1ncc(N2CCC(NC(=O)CC(C)(C)C)CC2)cc1=O	16.7%
Cc1cccc(C(C)(C)C)c1NC(=O)N1CCN2C(=O)CNC(=O)C2C1 (centres undefined)	-2.0%
COc1ccc(NC(=O)CCC2CCCN(C(=O)c3csc(C(C)=O)c3)C2)cc1Cl (centres undefined)	i
CCOC(=O)C1(Cc2ccccc2C(F)(F)F)CCN(C(=O)c2ccc[n+]([O-])c2)CC1	-11.0%
COc1cccc(C2C=C(c3ccccc3)Nc3c(C(=O)Nc4ccccc4)cnn32)c1OC (centres undefined)	-0.4%
COc1ccccc1Nc1c2c(nc3ccc(NC(=O)/C=C/c4cccc(OC)c4OC)cc13)CCCC2	1.12µM*
CCOCCCNC(=O)c1ccc(CN2C(=O)NC3(CCS(=O)(=O)CC3)C2=O)cc1	17.4%
O=C(Nc1ccc(C(F)(F)F)cc1)c1cc(S(=O)(=O)NC2CCCCC2)ccc1F	7.08µM*
SMILES	Pf Dd2 inh
COc1ccc(C(=O)N2CCCC(c3nc(C4CCOCC4)no3)C2)cc1OC (centres undefined)	52.3%
O=C(N[C@@H]1CNC[C@H]1O)C1CCN(c2nc(-c3ccccc3)nc3c2CCC3)CC1	-7.9%
Cc1cc(C)cc(Oc2nc3ccccn3c(=O)c2/C=C(\C#N)c2nc3ccccc3s2)c1	22.5%
O=C(Nc1cccc(C(F)(F)F)c1)c1ccc2snnc2c1	51.0%
CCCNC(=O)c1ccc2nc(CCc3ccccc3)oc2c1	3.9%
Cc1cccc(OCC(=O)c2ccc3c(c2)N(CC(=O)N(C)Cc2ccccc2)C(=O)CO3)c1	-11.3%
COc1ccc(CN2C[C@@H](CO)[C@H](c3nc(C)no3)C2)cc1OC	10.1%
O=C(Cc1ccccc1Cl)N1CCC2(CC1)NC(=O)N(c1cccc(F)c1)N2	-8.9%
COCC[C@]1(O)CCN(C(=O)CCCc2ccccc2)C[C@H]1C	-7.6%
O=C(Cn1cccc1-c1nc(-c2ccc3c(c2)OCO3)no1)Nc1ccc(Cl)cc1	2µM*
COc1ccc(C2Cn3nnc(-c4noc(-c5cccc(N(C)C)c5)n4)c3CO2)cc1 (centres undefined)	i
COCC(=O)NC[C@H]1OC[C@@H](NCc2ccc(F)cc2)[C@@H]1O	14.1µM*
COc1ccccc1-c1ncc[nH]1	65.3%[76.6 µM]
COc1ccc(NC(C)=O)cc1NC(=O)C[C@H]1NC(=O)c2ccccc2NC1=O	-5.6%
CCN(CCCNC(=O)c1cc2c(=O)n(C)c3ccccc3c2s1)Cc1ccccc1	5.01µM*
N#CC1CCN(C(=O)c2nc(-c3ccccc3)c3ccccn23)CC1	i
O=C1CCN(C(=O)c2cc(C3CC3)[nH]n2)CCCCCCN1	5.3%
CCOC(=O)C1CCCN(C(=O)Cn2ncc3c4ccccc4n(Cc4ccccc4)c3c2=O)C1 (centres undefined)	0.1%
COc1ccc(S(=O)(=O)N[C@H]2C[C@@H](c3nc(-c4ccc(C)cc4)no3)N(C)C2)cc1	-4.8%[44.1 µM]
CCc1ccc(Oc2nc3c(C)cccn3c(=O)c2/C=C(\C#N)c2nc3ccccc3s2)cc1	i
CCN(CC)[C@H]1[C@@H]2OC[C@@H](O2)[C@@H](NC(=O)Nc2cccc(OC)c2)[C@@H]1O	i
CC(C)CCN1CCC2(C1)C(=NC1CCCCC1)NC(=O)N2c1cccnc1 (centres undefined)	77.4%
